IP6K1 inhibitor = blocks human inositol hexakisphosphate kinase 1; Q92551; IP6K1 kinase, ADP-Glo luminescence, 2 h; active compounds read low; activity change, % (series mostly up to about 58 µM); 140,000 tested, 0.81% active; AID 1645851; in the data active = activity change below about -25%; also: % is scaled to controls: 0 for no effect and ±100 for the full control effect
Target sequence (Q92551 whole entry, looked up): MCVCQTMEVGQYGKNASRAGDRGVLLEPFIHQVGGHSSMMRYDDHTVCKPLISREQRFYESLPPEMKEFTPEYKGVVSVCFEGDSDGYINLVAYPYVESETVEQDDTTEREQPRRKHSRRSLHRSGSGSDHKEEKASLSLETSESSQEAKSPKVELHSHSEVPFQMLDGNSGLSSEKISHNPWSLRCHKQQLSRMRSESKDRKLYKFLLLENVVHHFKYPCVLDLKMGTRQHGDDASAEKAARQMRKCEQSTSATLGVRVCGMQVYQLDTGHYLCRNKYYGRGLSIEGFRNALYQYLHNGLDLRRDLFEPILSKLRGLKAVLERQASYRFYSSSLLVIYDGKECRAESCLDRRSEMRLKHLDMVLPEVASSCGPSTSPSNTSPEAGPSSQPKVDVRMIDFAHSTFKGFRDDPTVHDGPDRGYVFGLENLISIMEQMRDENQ
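ADP-Glo luminescence measures ADP made by human IP6K1 during a 2 h RT reaction with ATP/IP6 (mix at 1.3 mM/130 uM); top library doses 57.5 and 19.1 uM final.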
KDM5B inhibitor = inhibitors of human KDM5B histone demethylase | Q9UGL1 | KDM5B demethylase, FDH-coupled NADH fluorescence (FDH is formaldehyde dehydrogenase) | Potency, µM (series often up to 57.7 µM), usual class: inhibitors | 220,000 tested, 2.6% active | AID 1347165; active = well fitted inhibition curve with a large enough effect; inconclusive = small, poorly fitted or top-dose-only effect; inactive = no such curve, though single readings can be large or run the other way; also: potency is read from the fitted curve at half-maximal effect; 0% is about no effect; nearly all actives have a fitted effect of over 70% in size
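Here, H3K4me3 peptide (12.5 µM in substrate mix) is demethylated by KDM5BΔAP, 200 nM final, after 10 min compound exposure. Formaldehyde product is coupled through FDH (0.25 U/mL in mix) to NADH fluorescence; 30-min ΔRFU feeds dose-response curves.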
The depositor's hits bear a star; i = inactive; ? = inconclusive; · = no result given. Compounds with a hit are over-represented: about 2.7% of the library has one in this group of screens.

SMILES	IP6K1 inhibitor	KDM5B inhibitor
Cc1nc(C)c(CCC(=O)Nc2cc(Cl)ccc2Cl)c(=O)[nH]1	·	i
Cn1c2c(c3cc(F)ccc31)CN(C(=O)Nc1cccc(F)c1)CC2	-4	?
COc1cc(F)ccc1-c1nc(N2CCOCC2)cc2c1CN(CC1CC1)C2=O	13	35µM*
Cc1n[nH]c(C)c1C(N)C(=O)N1CCN(c2ccc3nccn3n2)CC1 (stereo not given)	-4	28µM*
Cc1cc(C)cc(-c2ccc(CN3CCCC(N[S+](=O)([O-])c4ccccc4)C3)cc2)c1 (stereo not given)	-1	·
COC(=O)C1CCN(S(=O)(=O)NCc2ccnc(Oc3ccc(OC)cc3)c2)CC1	·	i
CCNC(=O)N1CCc2c(sc3ncnc(NCC)c23)C1	4	32µM*
O=C(Nc1ccc(Cl)cc1)NC1CCN(c2ccc3nnc(C4CC4)n3n2)C1 (stereo not given)	10	·
COc1cc2c(cc1OC)CN(Cc1cc(=O)c(OCc3ccc(Cl)cc3Cl)co1)CC2	·	i
Cn1ccc2c(C(=O)NCCC(N)=O)nc(-c3ccccc3)cc21	-10	32µM*
Cc1nc(CN2CCN(CCOc3ccc(Cl)cc3)CC2)no1	·	i
COc1ccc(-c2nc(-c3nnn4c3COC(c3ccc(C)cc3)C4)no2)cc1F (stereo not given)	11	?
O=c1[nH]c(C2CCCN(Cc3ccccn3)C2)nn1-c1ccccc1 (stereo not given)	30	22µM*
COCc1ccc2c(c1)c(OC(C)(C)C(=O)NCC1CCOCC1)nn2Cc1ccccc1	15	?
CCOc1ccc(CCNC(=O)c2cn(C)c3ccc(S(=O)(=O)N4CCOCC4)cc3c2=O)cc1OCC	-5	i
Cn1ncc2c(C(=O)NCc3ccc(Cl)cc3)cc(-c3ccccc3C(F)(F)F)nc21	16	·
Cc1nn(-c2ccccc2)c2c1C(C)N(C1CCN(C(=O)c3ccc(Cl)cc3)CC1)C2=O (stereo not given)	-5	·
COc1ccc(OC)c(NC(=O)CSC2=Nc3ccccc3C3=NC(CC(=O)NCc4ccco4)C(=O)N23)c1 (stereo not given)	-25*	i
O=C(NCCC1=CCCCC1)c1noc(-c2ccc[nH]c2=O)n1	-2	32µM*
Cc1ccc(-c2nnc3ccc(NCCc4ccccn4)nn23)nc1	-16	?
COCc1ccc2c(c1)c(OC(C)(C)C(=O)N1CCOCC1)nn2Cc1cccc(OC)c1	0	?
O=C(O)C1(c2ccc(F)cc2)CCCCC1	·	i
CC(C)c1ccc(NC(=O)c2ccccc2Cl)cc1	·	i
c1ccc(CCCN2CC[C@H](c3nnc(-c4ccccc4)o3)C2)cc1	25	32µM*
Cc1cccc(-n2nc(-c3c(C)nc4scc(CC(=O)NC5CC5)n4c3=O)cc2C)c1	13	25µM*
SMILES	IP6K1 inhibitor	KDM5B inhibitor
O=c1cc(N2CCOCC2)oc2c(-c3ccccc3F)nccc12	-21	?
CC(C)NC(=O)c1ccc2c(c1)nc1n2CCN(CCO)C1	·	i
COc1ccccc1-c1cccc(CN2CCCC(C(=O)NCc3ccc(F)cc3)C2)c1 (stereo not given)	-7	·
CNC(=O)c1cc(C2CC2)nc2onc(C3CCN(C(=O)c4ccccc4OC)C3)c12 (stereo not given)	2	·
O=C(CC1CC1)N1CCC(Oc2cnc3c(ccn3-c3cncnc3)c2)CC1	6	i
CCc1noc(-c2cccn3c(CNC(=O)c4ccc5ccccc5n4)nnc23)n1	-5	20µM*
O=C(NC1CC1)c1nc(-c2cccc(F)c2)c2cnccn12	4	i
CCOCCCNC(=O)c1nnn2cc(-c3ccccc3)[nH]c(=O)c12	-4	28µM*
O=C(NC1CC1)c1cc2c(=O)[nH]c(-c3ccccc3)cn2n1	-3	28µM*
CC(C)(CNC(=O)Cc1ccccc1)CNC(=O)Cc1ccccc1	·	i
COc1ccc2nc3n(c2c1)[C@@H](CNC(=O)c1ccccc1)COC3	-13	?
COCCCNc1ccc2nnc(-c3ccccn3)n2n1	-9	?
CN(C)C[C@@H]1CN(c2ncccn2)C[C@H]1NC(=O)c1ccnn1C	7	28µM*
Cn1cc(-c2cnc3[nH]cc(CC(=O)Nc4cccc(F)c4)c3c2)cn1	-16	28µM*
CCOC(=O)c1cc2c(=O)n3ccccc3nc2n(Cc2ccco2)c1=NC(=O)c1cccc(Br)c1	-4	?
O=C(NCC1CCCO1)c1noc(-c2ccc[nH]c2=O)n1 (stereo not given)	2	28µM*
Cn1ncc2c(C(=O)NC3CC3)cc(-c3ccc(Cl)cc3Cl)nc21	-7	·
CCc1nc2c(=O)n(CC(=O)NCc3cccc(Cl)c3)nc(C)c2s1	9	i
Cc1cccc(Cn2c(N3CCc4ccccc4C3)nc3c2c(=O)n(C)c(=O)n3C)c1	·	i
Fc1ccc(-c2nc(-c3ccccn3)no2)cc1	·	i
Cc1cccc(-c2noc([C@@H]3Cc4nc[nH]c4CN3C(=O)c3ccc(F)cc3)n2)c1	-14	i
Cc1nc(SCC(=O)Nc2ccc3c(c2)OCCCO3)c(C#N)c(C)c1C	·	i
O=C(NCCc1ccc(Cl)cc1)c1ccc2nnc(-c3cc(C(F)(F)F)cc(C(F)(F)F)c3)n2c1	-1	·
Cc1cc(C)c(OC(=O)c2cnc(C)cn2)c(C)c1	·	i
CCOc1ccc(CC(=O)NC2CCN(c3cc(-c4cccs4)[nH]n3)C2)cc1 (stereo not given)	-3	?
SMILES	IP6K1 inhibitor	KDM5B inhibitor
CCn1cc(CN(C)C(=O)c2cc3cc(Br)ccc3oc2=O)c(C)n1	·	i
CCC(C(=O)NCc1nnc2ccc(-c3ccccc3)nn12)c1ccccc1 (stereo not given)	40	22µM*
C[C@@H](NC(=O)c1ccc(Cl)cc1)c1onc(-c2ccc(F)cc2)c1C(=O)O	-2	i
CCCCn1c(=O)[nH]c(=O)c2c1nc(CCc1ccccc1)c(=O)n2CCOC	·	i
CN1C(=O)c2cccn2CC1CNC(=O)c1cc2ccccc2[nH]1 (stereo not given)	1	16µM*
CC(=O)N1C[C@@H]2CCCN3CCC[C@@H]([C@H]23)[C@H]1CCCC(=O)NCCCN1CCCCC1	10	25µM*
O=C(C1COc2cc(S(=O)(=O)NCc3ccc4c(c3)OCO4)ccc2O1)N1CCCCC1 (stereo not given)	·	i
COCc1nc2nc(-c3ccccc3)c(-c3cccc([S+](C)(=O)[O-])c3)cc2n1C	9	?
CC(Sc1cc(-c2ccccc2)ncn1)C(=O)Nc1ccccc1 (stereo not given)	·	i
COCCCNc1nc2c(S(=O)(=O)c3ccc(C)c(C)c3)nnn2c2ccccc12	20	79µM*
Cc1cc2cc(-c3c(C)noc3C)nc(-c3cccc([S+](C)(=O)[O-])c3)c2o1	-11	32µM*
CCCc1nc2nc(C)[nH]n2c(=O)c1NC(=O)Nc1cccc(C(F)(F)F)c1	·	i
CC(=O)N1CCCC(c2nnc3n2CCNC3)C1 (stereo not given)	5	79µM*
COC(=O)[C@@H]1Cc2c([nH]c3ccccc23)[C@H]2C[C@H](NCc3cccs3)C[C@@H](c3ccccc3)N21	-3	?
CCc1ccc(C(=O)N(C)C)cc1	·	i
O=C(CN(Cc1ccco1)C1CC1)NC1CCCC1	·	i
O=c1[nH]c(=O)n(C2CCCCC2)c(O)c1C1=Nc2ccccc2SC(c2ccccc2)C1 (stereo not given)	-10	?
O=C(Nc1ccc(Cl)cc1)N1CCN(Cc2ccccc2-c2cccnc2)CC1	3	·
Cn1ccc(C(=O)N[C@@H]2COCC[C@@H]2OCc2cscn2)cc1=O	-2	28µM*
COc1ccc(C)cc1Nc1c2c(nc3ccccc13)CCC2	-10	i
Cc1ccccc1NC(=O)CSc1nc(N2CCCC2)c2c(c1C#N)CCCC2	·	i
CCCCCCCCCCCCCCCCCC(=O)O	-7	·
